Source: PubChem BioAssay
Calls of active or inactive are those of the source.

Assay: FRG1 promoter luciferase signal modulators, primary screen, FRG1 inhibition for FSHD, cell-based, C2C12 myotubes, firefly/Renilla luciferase, luminescence (AID 1084)
Conditions: higher = more signal, called active from +8 up or from −8 down
For CC(C)=CCCC(C)=CCON=C1C[C@@H](O)[C@@H](O)[C@@H]2[C@@H]3C(=O)N(C[C@@H]4CCCO4)C(=O)[C@@H]3CC[C@@H]12, the z-score was -0.24 (inactive). With CCOC(=O)NN=C1C[C@@H](O)[C@@H](O)[C@@H]2[C@@H]3C(=O)N(C(C)(C)C)C(=O)[C@@H]3CC[C@@H]12 the z-score was -0.0445 (inactive). With COCCCNC(=O)[C@]1(Cc2ccccc2)N=C(c2ccc(OCCCO)cc2)O[C@@H]1c1ccccc1 the z-score was -1.33 (inactive). With CC(C)=NOCc1ccc(-c2cc(-c3ccccc3)no2)cc1 the z-score was -0.172 (inactive). In the case of COCCCNC(=O)[C@@]1(Sc2ccc(C)cc2)CC(=O)N(Cc2ccccc2)[C@@H]1c1ccc(CO)cc1I, the z-score is reported as -0.646 (inactive). With COc1ccc(-c2ccc3c(n2)CCCN3CC(O)CN2CCCc3nc(C)c(C)cc32)cc1 (stereo not given) the z-score was 3.33 (inactive). With CC(=O)OC[C@H]1O[C@H](CC=NOC[C@@H](C)[C@H](OCc2ccccc2)C(C)C)C=C[C@@H]1OC(C)=O the z-score was 0.183 (inactive). With CC(CCC(=O)OC[C@H]1O[C@H](C#Cc2ccccc2)C=C[C@@H]1Oc1ccc(C)cc1)=NO[C@@H](C)c1cn([C@H](CO)Cc2ccccc2)nn1 the z-score was 1.02 (inactive). For COc1ccc([Si](C)(C)[C@H]2[C@H](CCO)O[C@@]3(C(=O)N(Cc4cccc(NC(=O)[C@H](C)O)c4)c4ccccc43)[C@@H]2C)cc1, the z-score was -2.68 (inactive).

Assay: binders of probe aFST on microarray, primary screen, stem cell growth factor project, biochemical, small-molecule microarray, fluorescence 635/667 (AID 1086);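 note: score merges 667 nm fluorescence with signal-to-noise of each printed compound spot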
Conditions: higher = more signal
CC(C)CON=C1[C@H]2CCn3c(=O)n(-c4ccccc4)c(=O)n3[C@H]2[C@H](O)[C@@H]2O[C@H]12 gave a composite z-score of 0.204. For O=C1C[C@@H](O)[C@@H](O)[C@@H]2[C@@H]3C(=O)N(c4cccc(Oc5ccccc5)c4)C(=O)[C@@H]3CC[C@@H]12, the composite z-score was 0.0399. CO[C@H]([C@@H](C)[C@H](OC)c1ccccc1)[C@H](C)[C@@H](OC)[C@H](C)C(C)=O showed a composite z-score of 0.0432. For Cc1ccc(S[C@]2(C(=O)NCC(F)(F)F)CC(=O)N(Cc3ccccc3Cl)[C@@H]2c2ccc(CO)cc2I)cc1, the composite z-score was -0.611. In the case of O=C1O[C@@H](c2ccccc2)[C@@H](c2ccccc2)N2[C@@H](c3ccc(O)cc3)[C@]3(C(=O)Nc4ccccc43)[C@@H](C(=O)O)[C@H]12, the composite z-score is reported as 0.231. Compound COCCNC(=O)OCC1CCCC2(CC(OC(=O)NCCc3ccc(F)cc3)CC(CCC(=O)N[C@@H](C)C(=O)OC)O2)O1 (stereo not given in full) has a composite z-score of 0.347. CCCNC(=O)[C@@H]1c2ccccc2C(=O)N(c2ccc(C)cn2)[C@H]1c1ccc(CO)cc1 showed a composite z-score of -0.348. For CCOC(=O)[C@H](CC(C)C)NC(=O)CCC1CC(OC(=O)NCCc2ccc(F)cc2)CC2(CCCC(COC(=O)NCc3ccccc3)O2)O1 (stereo not given in full), the composite z-score was 0.223. CCOC(=O)CCN1C(=O)[C@H]2[C@H]3[C@H](O)[C@H](O)CC(=O)[C@H]3CC[C@H]2C1=O gave a composite z-score of 0.372. In the case of C=CCC(OC(C)=O)[C@@H]1[C@@H](N(Cc2cc3ccccc3o2)C(=O)Cc2ccc(F)cc2)c2cc(OCCCO)ccc2N1C(=O)Cc1ccc(OC)cc1 (stereo not given in full), the composite z-score is reported as -0.0711. Compound CCOC(=O)NN=C1C[C@@H](O)[C@@H](O)[C@@H]2[C@@H]3C(=O)N(C[C@@H]4CCCO4)C(=O)[C@@H]3CC[C@@H]12 has a composite z-score of 0.0701. Work on COc1ccc(-c2nc3c(c4c2C[C@H](C)OC4)CN(CCC(C)C)CC3)cc1 yielded a composite z-score of 0.414. CO[C@@H]1COC(=O)[C@@H]2CCCN2C(=O)[C@@H](C)COC(=O)[C@H](COCc2ccccc2)NC(=O)CC=C[C@H]1C showed a composite z-score of 0.79. CCN1C(=O)[C@H]2[C@H]3[C@H](O)[C@H](O)CC(=NOC(C)CN4CCCCc5nc(C)c(C)cc54)[C@@H]3CC[C@H]2C1=O (stereo not given in full) showed a composite z-score of 0.253. Work on CCc1cc2c(nc1CC)CCN(CCC(C)=NO[C@@H](C)c1cc(-c3c(C)cc(C)cc3C)no1)C2 yielded a composite z-score of -0.119. In the case of CO[C@H]1O[C@H](CO)[C@@H](OC(=O)Nc2ccc3c(c2)OCO3)[C@H](OC(=O)Nc2ccccc2-c2ccccc2)[C@@H]1OC(=O)Nc1ccccc1-c1ccccc1, the composite z-score is reported as 0.626. In the case of COC(=O)[C@@]1(Cc2ccc(F)cc2)[C@H]2c3cc(C(=O)N(C)C)n(Cc4ccc(OC)c(OC)c4)c3C[C@H]2CN1C(=O)c1ccccc1, the composite z-score is reported as 0.169. CC(C)NC(=O)[C@@]1(C)c2ccccc2C(=O)N(Cc2cc(F)cc(C(F)(F)F)c2)[C@H]1c1ccc(CO)cc1 showed a composite z-score of 0.298. O=C1NC(=O)C2C1C=CC(C(O)Cc1ccccc1)N2Nc1ccccn1 (stereo not given) showed a composite z-score of 0.494. With CC[C@@H](c1ccccc1)n1c(=O)n2n(c1=O)[C@H]1[C@H](O)[C@@H]3O[C@@H]3C(=NOCC(C)C)[C@H]1CC2 the composite z-score was 0.0308. With COc1cccc([C@H]2Oc3ccc(OC)cc3C(=NO[C@H](C)c3cn([C@@H]4COC[C@H]4O)nn3)[C@@H]2O)c1 the composite z-score was -0.324. In the case of COCCOC(=O)N1C(=O)[C@@]2(c3cc(C#CCNC(N)=O)ccc31)[C@H](c1ccc(O)cc1)N1[C@H](c3ccccc3)[C@H](c3ccccc3)OC(=O)[C@H]1[C@@H]2C(=O)N1CCCCCCC1, the composite z-score is reported as 1.2. With C[C@@H](c1ccccc1)N1C(=O)[C@H]2[C@H]3[C@H](O)C=CC(=O)[C@@H]3CC[C@H]2C1=O the composite z-score was 0.123. Work on CCCC[C@H]1OB(O)C[C@H]2C1=C(C)C[C@H]1C(=O)N(C)C(=O)[C@H]12 yielded a composite z-score of 0.349. Work on CCCCc1nc2c(c3c1C[C@H](C)OC3)CN(CCC(C)C)CC2 yielded a composite z-score of 0.295. In the case of C/C=C\[C@@H](NCc1ccccc1Br)[C@@H](O)Cc1ccccc1, the composite z-score is reported as -0.336. In the case of CC(=O)C[C@H](O)[C@@H](NC(=O)OC(C)(C)C)C(C)C, the composite z-score is reported as -0.126. CC(C)=CCCC(C)=CCON=C1C[C@@H](O)[C@@H](O)[C@@H]2[C@@H]3C(=O)N(C[C@@H]4CCCO4)C(=O)[C@@H]3CC[C@@H]12 gave a composite z-score of 0.28. With CCOC(=O)NN=C1C[C@@H](O)[C@@H](O)[C@@H]2[C@@H]3C(=O)N(C(C)(C)C)C(=O)[C@@H]3CC[C@@H]12 the composite z-score was 0.577. With COCCCNC(=O)[C@]1(Cc2ccccc2)N=C(c2ccc(OCCCO)cc2)O[C@@H]1c1ccccc1 the composite z-score was 0.584. Work on CC(C)=NOCc1ccc(-c2cc(-c3ccccc3)no2)cc1 yielded a composite z-score of 0.0003. With COCCCNC(=O)[C@@]1(Sc2ccc(C)cc2)CC(=O)N(Cc2ccccc2)[C@@H]1c1ccc(CO)cc1I the composite z-score was 0.458. Compound COc1ccc(-c2ccc3c(n2)CCCN3CC(O)CN2CCCc3nc(C)c(C)cc32)cc1 (stereo not given) has a composite z-score of 1.02. Work on CC(=O)OC[C@H]1O[C@H](CC=NOC[C@@H](C)[C@H](OCc2ccccc2)C(C)C)C=C[C@@H]1OC(C)=O yielded a composite z-score of -0.341. Work on CC(CCC(=O)OC[C@H]1O[C@H](C#Cc2ccccc2)C=C[C@@H]1Oc1ccc(C)cc1)=NO[C@@H](C)c1cn([C@H](CO)Cc2ccccc2)nn1 yielded a composite z-score of 0.263. For COc1ccc([Si](C)(C)[C@H]2[C@H](CCO)O[C@@]3(C(=O)N(Cc4cccc(NC(=O)[C@H](C)O)c4)c4ccccc43)[C@@H]2C)cc1, the composite z-score was -0.0054.
